PubChem BioAssay AID2716 (Broad Institute, 2010)
Among all 320,000 compounds or so, about 3,300 (1%) were called active.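 Rule for the calls: active = every valid replicate shows activation above 250% relative to neutral control wells; inactive = the rest, any valid replicate at or below 250%.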 Shown is part of a subset that was picked to be rich in actives.

Assay: restored growth of temperature-sensitive Mot1-301 yeast – S. cerevisiae, ATP luminescence, 38.5C, SUMOylation pathway inhibitor project, primary screen (AID 2716);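 note: OY570 slx delta 5 strain wells were the positive control but not used for scaling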
Conditions: S. cerevisiae Mot1-301 growth rescue, at 18.8 µM, active compounds read high, percent above DMSO median, 100 means doubled

SMILES	growth rescue
O=C(Oc1ccc(Br)cc1)c1cccnc1	1.84% (inactive)
CCOC(=O)C(NC(C)=O)C(=O)Nc1ccc(OC)cc1 (stereo not drawn)	5.5% (inactive)
COCCn1c(C)cc(C(=O)CSc2nnc(C3CC3)n2C2CC2)c1C	9.96% (inactive)
CCCCCCOc1ccc(OC(=O)c2cccnc2)cc1	329% (active)
Cc1cc(C(=O)NNC(=O)c2ccccc2O)c(C)o1	-0.00731% (inactive)
C/[N+]([O-])=C\c1ccc([N+](=O)[O-])o1	330% (active)
COc1ccc(S(=O)(=O)NC(C)C(=O)Nc2cccc([N+](=O)[O-])c2)cc1 (stereo not drawn)	-16.6% (inactive)
Nc1nc(COC(=O)CCC(=O)c2ccc(Cl)cc2)nc(Nc2ccccc2)n1	18.5% (inactive)
O=C(COc1ccc([N+](=O)[O-])cc1Cl)Nn1cnnc1	88.2% (inactive)
CC(C)C[C@H](NC(=O)Nc1cccc(C(F)(F)F)c1)C(=O)O	-3.86% (inactive)
[O-][n+]1ccc(OCc2ccccc2)cc1	-10% (inactive)
O=C(NCCc1nnc2ccc(SCC(=O)N3CCOCC3)nn12)c1ccccc1	-18.2% (inactive)
CC(=O)N1CCc2cc(Br)cc(S(=O)(=O)CCC(=O)Nc3c(C)n(C)n(-c4ccccc4)c3=O)c21	461% (active)
O=C(CCNC(=O)c1ccc(Br)cc1)NCCCc1ccccc1	0.819% (inactive)
CCn1c(SCC(=O)N/N=C/c2ccccc2OCC(=O)O)nnc1-c1ccc(C(C)(C)C)cc1	746% (active)
COc1ccc(N(CCC(=O)NCCc2ccccc2)S(=O)(=O)c2ccc(C)cc2C)cc1	-11.2% (inactive)
CCc1nc2ccccc2c(C(=O)NCc2ccc(OC)cc2)c1C	-10.8% (inactive)
Cc1cccc2c1N(CCOc1ccccc1)C(=O)C2=O	-12.8% (inactive)
CCC1(CC)NC(=O)N(CC(=O)OCC(=O)Nc2ccc(C(F)(F)F)cc2)C1=O	154% (inactive)
CCOc1cc(/C=N/NC(=O)c2cc(-c3ccccc3)nc3ccccc23)ccc1O	15.1% (inactive)
CCCCOC(=O)c1ccc(N2C(=O)CC(N3CCN(C/C=C/c4ccccc4)CC3)C2=O)cc1 (stereo not drawn)	-18% (inactive)
Cc1ccc(S(=O)(=O)N2[C@@H](c3ccc(Br)cc3)C(C(=O)O)=C[C@H]2CC2CCCC2)cc1	800% (active)
CCN(C(=O)COC(=O)Cc1c(F)cccc1Cl)c1c(N)n(Cc2ccccc2)c(=O)[nH]c1=O	-1.24% (inactive)
O=C(OCCN1C(=O)c2ccccc2C1=O)[C@@H]1CC(O)CN1S(=O)(=O)c1ccccc1[N+](=O)[O-] (stereo partly drawn)	-16.3% (inactive)

SMILES	growth rescue
Cc1cn(C)c(=O)n(C)c1=O	274% (inactive)
CCOC(=O)CCCCCC(=O)Nc1ccc2c(c1)CC(=O)N([C@@H](C)CO)C[C@H](C)[C@@H](CN(C)Cc1ccccc1)O2	-3.38% (inactive)
CNC(=O)/C(C#N)=C/c1c(F)cccc1Cl	-36.4% (inactive)
CCOc1ccc(CN2CCNC(=O)C2CC(=O)NCCCC2CCCC2)cc1 (stereo not drawn)	3.84% (inactive)
O=C(OCC(=O)N1CCc2ccccc21)C1CCCN1S(=O)(=O)c1ccc(Cl)cc1 (stereo not drawn)	4.88% (inactive)
Cc1ccc(-n2c(SCC(=O)Nc3ccc4c(c3)OCO4)nnc2-c2ccccn2)cc1	-3.71% (inactive)
Cc1ccc(NC(=O)Nc2cccc(C(F)(F)F)c2)nc1	471% (active)
CCc1nn(-c2cc(Oc3cccc4ccccc34)nc(-c3ccccc3)n2)c(N)c1C#N	20.3% (inactive)
O=C(Nc1nccs1)C1CCN(S(=O)(=O)c2ccc(Cl)c(C(F)(F)F)c2)CC1	639% (active)
Cc1ccc(S(=O)(=O)N(C)C)cc1NC(=O)COC(=O)/C=C/c1cccs1	-3.27% (inactive)
CCOc1ccc(OCC(=O)OC(C)C(=O)NC2CCCCC2C)cc1 (stereo not drawn)	4.11% (inactive)
COc1ccc(NC(=O)c2cc3nc(-c4ccccc4)cc(C)n3n2)cc1OC	50% (inactive)
O=C1OCC2=C1C(c1ccccc1)CC(=O)N2c1cccc(F)c1 (stereo not drawn)	4.11% (inactive)
Cc1nc2sc(C(c3ccco3)N3CCOCC3)c(O)n2n1 (stereo not drawn)	853% (active)
COc1cccc2sc3cc(NCC[C@@H]4CCCN4C)ccc3c(=O)c12	4.78% (inactive)
Cc1cc(Br)ccc1NC(=O)c1sc2ncn(CC(=O)N3CCN(c4ccccn4)CC3)c(=O)c2c1C	-24.4% (inactive)
CC1CCCCN1C(=O)Cn1c(=O)oc2cc(S(=O)(=O)N3CCCCC3)ccc21 (stereo not drawn)	12% (inactive)
CCS(=O)(=O)N1CCCC(C(=O)NCCCN(C)Cc2ccccc2)C1 (stereo not drawn)	2.83% (inactive)
Clc1ccc(Nc2ccc3ccccc3n2)cc1	30.7% (inactive)
COc1cccc(CC(=O)N2CCCC(CCC(=O)N3CCN(c4ccccn4)CC3)C2)c1 (stereo not drawn)	15% (inactive)
COc1ccc(/C=N/NC(=O)Cn2cc(C(F)(F)F)ccc2=O)cc1	0.303% (inactive)
Cc1csc2nc(O)c(C(=O)NCCN3CCOCC3)c(=O)n12	25.8% (inactive)
COC(=O)c1cc(NC(=O)CC2C(=O)NCCN2C(=O)c2ccc(F)cc2)cc(C(=O)OC)c1 (stereo not drawn)	8.77% (inactive)
CC1(C)S[C@@H]2[C@H](NC(=O)COc3ccccc3)C(=O)N2C1C(=O)OCc1ccccc1 (stereo partly drawn)	343% (active)

SMILES	growth rescue
O=C(COc1ccc(Cl)cc1)NCc1nnc(SCC(=O)NCC2CCCO2)o1 (stereo not drawn)	1.67% (inactive)
Cc1ccc2[nH]c(=O)c(CC(=O)O)c(-c3ccccc3)c2c1	-1.66% (inactive)
Cc1ccc(CC2CC(=O)N(c3cc(C)ccc3C)C2=O)cc1 (stereo not drawn)	-12% (inactive)
FC(F)(F)c1cccc(NC(=S)Nc2cccc(Cl)c2)c1	2.73% (inactive)
Oc1oc(-c2ccccc2Br)nc1/C=N/c1ccccn1	15.4% (inactive)
Cc1cc(C(F)(F)F)n2ncc(-c3ccccc3)c2n1	4.42% (inactive)
CN1CCN(S(=O)(=O)c2cccc(C(=O)Nc3cccc(S(N)(=O)=O)c3)c2)CC1	-8.57% (inactive)
CCn1c(=N)c(C(=O)NCCCOC)cc2c(=O)n3cccc(C)c3nc21	327% (active)
COC(=O)c1cccc(N(C(=O)CNC(=O)c2cccs2)C(C(=O)NCC2CCCO2)c2ccc(OC)c(OC)c2)c1 (stereo not drawn)	-4.04% (inactive)
CCCc1cc(=O)oc2c(C)c(OCC(=O)N3CCC(C(=O)O)CC3)ccc12	10.4% (inactive)
COc1ccc(N2CCN(C(=O)c3ccccc3NC(=O)C3=C(C)OCCS3)CC2)cc1	46.6% (inactive)
C#CCOCCOCCOCCNc1nc(N2CCN(C(=O)[C@H](CCC(=O)O)n3cc(CN)nn3)CC2)nc(N2CCN(C(=O)[C@H](CCC(=O)O)n3cc(CN)nn3)CC2)n1	-22.6% (inactive)
CC(=O)c1ccc(S(=O)(=O)N2CCC(Oc3ccc(-n4cnnn4)cc3)CC2)cc1	-5.14% (inactive)
O=c1c2ccccc2nc(CSc2nnnn2-c2ccccc2)n1-c1ccccc1	1010% (active)
O=C(NC1CCCC1)C(c1ccc(N2CCOCC2)cc1)N(C(=O)c1ccco1)c1ccccc1F (stereo not drawn)	95.4% (inactive)
O=C(Nn1cnnc1)c1cc(Cl)ccc1Cl	4.55% (inactive)
Cc1cc(C)n(C(=O)c2ccc(S(=O)(=O)N3CCCC3)cc2)n1	1400% (inactive)
CC(=O)N1CCN(S(=O)(=O)c2c(F)cc(F)c(Cl)c2F)CC1	9.01% (inactive)
COCCNC(=O)C(c1ccc(C)cc1)N(C(=O)CCC(=O)Nc1ccccn1)c1cccc(C)c1 (stereo not drawn)	451% (active)
CCC(=C/c1sc2ccc3ccccc3c2[n+]1C)/C=C1\Sc2ccc3ccccc3c2N1C	6.07% (inactive)
COc1ccccc1NC(=O)COc1ccc(C(=O)OCC(=O)N(C(C)C)C(C)C)cc1OC	38.2% (inactive)
COc1ccccc1C(=O)NCC(=O)OCC(=O)Nc1nnc(-c2ccccc2)o1	0.619% (inactive)
O=C(COC(=O)c1ccccc1C(=O)c1ccccc1)c1ccco1	524% (active)
Cc1csc(NC(=S)Nc2cccc(Cl)c2)n1	817% (active)

SMILES	growth rescue
CCN1CCN(C(C(=O)NC2CCCC2)c2cc3c(cc2[N+](=O)[O-])OCO3)CC1 (stereo not drawn)	-4.81% (inactive)
CCCCC1=CC2=CC(=O)C(C)(OC(=O)CC)C(=O)C2=CN1CCCOC(C)C (stereo not drawn)	499% (active)
Cn1c(=O)n(C)c2cc(C(=O)Nc3ccc(Br)cc3)ccc21	15% (inactive)
CC(C)c1cc(C(=O)O)n[nH]1	-2.94% (inactive)
CCCCN(C1CCS(=O)(=O)C1)S(=O)(=O)c1ccc(C(C)C)cc1 (stereo not drawn)	1.38% (inactive)
CCN1CCN(C(=O)N(Cc2ccc(Cl)cc2)S(=O)(=O)c2ccc(C)cc2)CC1	2.05% (inactive)
Fc1ccccc1-c1cc2cc3c(cc2cn1)OCO3	579% (active)
O=C(NC1CCCCC1)c1ccc2c(=O)n(CC3CCCO3)c(=O)[nH]c2c1 (stereo not drawn)	2310% (active)
CCc1nc2ccccc2c(C(=O)OC2CCCCC2=O)c1C (stereo not drawn)	377% (active)
COc1ccc(CNC(=O)c2cc(C(=O)C3CC3)c[nH]2)cc1	-7.94% (inactive)
CC1Sc2ccc(C(=O)NCc3ccccc3Cl)cc2NC1=O (stereo not drawn)	-10.2% (inactive)
Cc1cc(C)cc(Oc2nc3c(C)cccn3c(=O)c2/C=C(\C#N)C(=O)NC2CCS(=O)(=O)C2)c1 (stereo not drawn)	-14% (inactive)
Cc1ccc(S(=O)(=O)NC(=O)N2CCCN(Cc3ccc(F)cc3)CC2)cc1	290% (inactive)
COc1ccc(/C(C)=N/NC(=O)CCC(=O)Nc2ccc(Cl)cc2Cl)c(OC)c1	28.5% (inactive)
Cc1cccc(NC(=O)c2ccc3c(=O)n(CC4CCCO4)c(=S)[nH]c3c2)c1 (stereo not drawn)	-20.5% (inactive)
CNS(=O)(=O)c1cnccc1N1CCN(c2cccc(C)c2)CC1	-3.12% (inactive)
O=C(NN1C(=O)C2C3C=CC(C3)C2C1=O)c1ccco1 (stereo not drawn)	-6.66% (inactive)
CCOc1ccc(S(=O)(=O)NCCC(=O)N2CCCCCCC2)cc1	10% (inactive)
COc1ccc(NC(=O)COC(=O)Cn2c(C)nc3ccccc32)cc1OC	-5.7% (inactive)
COc1cc2ccccc2cc1C(=O)Nc1ccc(N2CCOCC2)cc1	4.29% (inactive)
CCOC(=O)C1CCc2nc3ccccc3c(=O)n21 (stereo not drawn)	141% (inactive)
